Experimental findings from PubChem BioAssay (NCATS) are described below.

Records with an inconclusive call do not appear. Activity calls are given as the source filed them. Unless noted, the call rests on the fitted dose curve.

The nature of assay [1]: qHTS for Inhibitors of the Functional Ribonucleoprotein Complex (vRNP) of Lassa (LASV) Arenavirus: LASV Primary Screen - GLuc reporter signal (AID 1347082; calls by dose curve; tested in HEK293 reporter line; further: nearly all actives have a fitted effect of over 60% in size; further: potency means the concentration at half of the fitted maximal effect; on activity change, negative = inhibition: on the % scale 0 is the no-effect control and ±100 the full control effect). A general note: In qHTS, concentration-response curves come from the screen itself.
Assay [2] can be described thus: qHTS for Inhibitors of the Functional Ribonucleoprotein Complex (vRNP) of Lassa (LASV) Arenavirus: Viability assay - alamar blue signal for LASV Primary Screen (AID 1347083; calls by dose curve; tested in HEK293 reporter line; further: nearly all actives have a fitted effect of over 80% in size; further: potency means the concentration at half of the fitted maximal effect).
Assay [3] in a line: qHTS for Inhibitors of the Functional Ribonucleoprotein Complex (vRNP) of Lymphocytic Choriomeningitis Arenaviruses (LCMV): Viability assay - alamar blue signal for LCMV Primary Screen (AID 1347085; calls by dose curve; tested in HEK293 reporter line; further: nearly all actives have a fitted effect of over 80% in size; further: potency means the concentration at half of the fitted maximal effect).
Assay [4] deals with Nucleoprotein (Lymphocytic choriomeningitis virus (strain Armstrong)) (UniProt P09992). Kind of assay: qHTS for Inhibitors of the Functional Ribonucleoprotein Complex (vRNP) of Lymphocytic Choriomeningitis Arenaviruses (LCMV): LCMV Primary Screen - GLuc reporter signal (AID 1347086). Further: nearly all actives have a fitted effect of over 70% in size. Further: potency means the concentration at half of the fitted maximal effect. On activity change, negative = inhibition: on the % scale 0 is the no-effect control and ±100 the full control effect.
Assay [5] can be described thus: Cytotoxicity counterscreen for inhibitors of SARS-CoV-2 cell entry (AID 1645845). Further: nearly all actives have a fitted effect of over 50% in size. The essentials: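 48 h compound treatment (after 1 h preincubation), HEK293-ACE2 cells, 37 C/5% CO2; ATP luminescence endpoint; normalized to cell wells and media blanks.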
In general terms: A counterscreen serves to expose hits that act by an unwanted route or on another target.

A short description of assay [6]: Primary qHTS to identify inhibitors of SARS-CoV-2 cell entry (AID 1645846). Further: nearly all actives have a fitted effect of over 45% in size. The following applies: activity change, negative = inhibition: at 57.1 µM (top of the series) unless noted. The essentials: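 Inhibition of spike-mediated entry was scored in human ACE2-transfected Expi293F cells. Particles were MLV-pseudotyped with Wuhan-Hu-1 S carrying a 19-aa C-terminal deletion; signal was luciferase after two days, scaled between spike PP and fusion-protein-free PP.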

Another assay relates to CRL-7250. Kind of assay: qHTS assay to identify novel small-molecules to repurpose for Merkel cell carcinoma treatment (AID 1296009; active means well fitted inhibition curve with a large enough effect; further: nearly all actives have a fitted effect of over 60% in size). As to conditions: MCC and control cell lines, CellTiter-Glo viability, 72 h; series mostly up to 92 µM. The procedure, abridged: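 72 hr, 37 degree celsius; NPC 8-pt / MIPE 11-pt dose response; compound pinned in DMSO; CellTiter-Glo, 10 min RT, luminescence; normalized to no-cell and DMSO controls.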

Assay [7] can be described thus: qHTS profiling of the MIPE4 collection as inhibitors of Plasmodium falciparum (DD2) proliferation (AID 743345; call rule not given here). The following applies: P. falciparum Dd2 in erythrocytes, SYBR Green DNA, 72 h; at 28.5 µM (top of the series) unless noted. The procedure, abridged: (§1)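 Erythrocytes infected with P. falciparum (0.3% parasitemia, 2.5% hematocrit) incubated with compounds 72 h at 37 C, 5% CO2. Lysis with saponin/Triton buffer containing SYBR Green I, overnight at room temperature in the dark; DNA fluorescence (485/535 nm) normalised to 0.29 uM artemisinin and DMSO.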

The nature of assay [8]: qHTS profiling of the MIPE4 collection as inhibitors of Plasmodium falciparum (DD2) proliferation (Rep 2) (AID 743346; call rule not given here). As to conditions: P. falciparum Dd2 in erythrocytes, SYBR Green DNA, 72 h; at 28.5 µM (top of the series) unless noted. The procedure, abridged: as §1
Assay [9] is described as follows: qHTS profiling of the MIPE4 collection as inhibitors of Plasmodium falciparum (3D7) proliferation (AID 743344; call rule not given here;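 further: scaled between DMSO vehicle wells and 0.29 µM artemisinin as full inhibition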). As to conditions: P. falciparum 3D7 in erythrocytes, SYBR Green DNA fluorescence, 72 h; at 28.5 µM (top of the series) unless noted. The essentials:
as §1

In assay [10] the target is Bile acid receptor (Homo sapiens) (UniProt Q96RI1). Put plainly: qHTS assay for small molecule agonists of farnesoid X receptor signaling (AID 588527).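 Further: 0% = vehicle basal and 100% = reference agonist.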 As to conditions: HEK293T FXR-UAS-bla, beta-lactamase ratio, 16 h; activation: stronger effect = higher value. The essentials:
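Read-out: beta-lactamase reporter fluorescence with CCF4 substrate in GeneBLAzer FXR-UAS-bla HEK293T cells, after 16 h compound exposure at 37 C. Response scaled between DMSO basal (0%) and chenodeoxycholic acid at 100 uM (100%).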

The target of assay [11] is Peroxisome proliferator-activated receptor delta (Homo sapiens) (UniProt Q03181). Put plainly: qHTS assay for small molecule agonists of peroxisome proliferator-activated receptor delta signaling (AID 588534).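 Further: 0% = DMSO basal wells and 100% = positive control agonist at 10 µM.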 The procedure, abridged: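 Fluorescence from CCF4 substrate cleavage by beta-lactamase reporter, read 2 hrs at RT, measured agonist activity. Compounds were tested with 18 hrs exposure at 37 C. Concentration-response data fitted to Hill equation.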

Assay [12] is described as follows: qHTS profiling of the MIPE4 collection as inhibitors of Plasmodium falciparum (HB3) proliferation (AID 743347; call rule not given here;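 further: plate controls were DMSO vehicle wells for no effect and artemisinin wells for full effect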). As to conditions: P. falciparum HB3 in erythrocytes, SYBR Green DNA, 72 h; at 28.5 µM (top of the series) unless noted. The procedure, abridged: as §1

Sequence of Nucleoprotein (Lymphocytic choriomeningitis virus (strain Armstrong)) (P09992 whole entry, looked up): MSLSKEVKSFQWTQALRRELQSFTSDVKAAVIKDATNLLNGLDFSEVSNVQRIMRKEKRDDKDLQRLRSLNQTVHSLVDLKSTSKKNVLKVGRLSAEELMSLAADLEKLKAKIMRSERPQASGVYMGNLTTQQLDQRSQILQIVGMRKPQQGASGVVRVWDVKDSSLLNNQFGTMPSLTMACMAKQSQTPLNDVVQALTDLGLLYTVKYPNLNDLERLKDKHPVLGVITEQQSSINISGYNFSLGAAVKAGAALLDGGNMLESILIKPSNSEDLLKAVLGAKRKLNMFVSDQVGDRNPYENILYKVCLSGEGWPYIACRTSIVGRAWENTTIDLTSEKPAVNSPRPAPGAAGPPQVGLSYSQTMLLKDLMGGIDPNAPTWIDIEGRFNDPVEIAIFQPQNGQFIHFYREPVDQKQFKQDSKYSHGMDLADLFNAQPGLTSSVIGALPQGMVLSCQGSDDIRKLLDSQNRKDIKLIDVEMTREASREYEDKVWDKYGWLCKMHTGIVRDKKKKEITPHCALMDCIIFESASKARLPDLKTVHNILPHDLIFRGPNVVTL
Sequence of Bile acid receptor (Homo sapiens) (Q96RI1 whole entry, looked up): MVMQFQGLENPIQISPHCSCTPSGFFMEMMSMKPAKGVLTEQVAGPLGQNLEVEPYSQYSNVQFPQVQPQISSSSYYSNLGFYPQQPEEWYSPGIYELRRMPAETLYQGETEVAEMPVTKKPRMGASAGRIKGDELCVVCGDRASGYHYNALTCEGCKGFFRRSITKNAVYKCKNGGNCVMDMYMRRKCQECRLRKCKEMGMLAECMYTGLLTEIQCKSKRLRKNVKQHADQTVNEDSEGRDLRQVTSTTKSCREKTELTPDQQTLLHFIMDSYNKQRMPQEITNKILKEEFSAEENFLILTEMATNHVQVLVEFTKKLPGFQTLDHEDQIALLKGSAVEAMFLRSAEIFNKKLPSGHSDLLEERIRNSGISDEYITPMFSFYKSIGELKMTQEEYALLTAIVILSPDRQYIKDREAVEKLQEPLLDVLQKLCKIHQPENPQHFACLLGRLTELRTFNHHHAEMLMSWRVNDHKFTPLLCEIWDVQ
Sequence of Peroxisome proliferator-activated receptor delta (Homo sapiens) (Q03181 whole entry, looked up): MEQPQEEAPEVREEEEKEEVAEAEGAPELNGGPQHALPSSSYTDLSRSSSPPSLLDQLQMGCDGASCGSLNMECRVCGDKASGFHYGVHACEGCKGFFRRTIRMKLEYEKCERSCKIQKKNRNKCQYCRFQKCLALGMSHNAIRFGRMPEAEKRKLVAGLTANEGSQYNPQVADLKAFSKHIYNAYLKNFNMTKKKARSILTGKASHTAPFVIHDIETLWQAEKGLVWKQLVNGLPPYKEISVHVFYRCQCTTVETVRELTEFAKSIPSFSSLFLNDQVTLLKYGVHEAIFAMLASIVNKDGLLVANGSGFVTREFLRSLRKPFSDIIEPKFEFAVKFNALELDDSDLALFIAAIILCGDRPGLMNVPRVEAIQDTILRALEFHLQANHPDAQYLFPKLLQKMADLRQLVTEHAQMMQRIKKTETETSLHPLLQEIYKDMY

Consider `O=C1CCC[C@@H]2[C@H]3CCC[N+]4([O-])CCC[C@@H](CN12)[C@@H]34` (stereo partly specified), for which the Potency entry (in assay [1]; in [2]; in [3]; in [4]; in [5]; with CRL-7250) was “inactive” throughout. In assay [6], the activity change, negative = inhibition was -3.17%.
In the case of `Cc1ccccc1-n1c(Cn2nc(-c3cccc(O)c3)c3c(N)ncnc32)nc2cccc(C)c2c1=O`, the Potency in assay [1] is 19.3 µM (active); in [2] it was 6.11 µM (active); in [3] it was 4.32 µM (active); in assay [4], 3.85 µM (active). Moreover, the Potency result (in [5]; with CRL-7250) was “inactive” each time. Also, the activity change, negative = inhibition in assay [6] is -14.4%.
`OC[C@H]1OC(O)C[C@@H](O)[C@H]1O` (stereo partly specified): the parasite growth remaining, % of DMSO control (lower = more inhibition) in assay [7] came to 88.2%. The parasite growth, % of control (lower = inhibition) in assay [8] was 96%. The Potency entry (in assay [1]; in assay [2]; in [3]; in assay [4]; in assay [5]; in the assay with CRL-7250) was “inactive” each time. Further, in assay [6], the activity change, negative = inhibition is -3.07%.
`CC=CCC=CCCC(=O)[C@H]1O[C@@H]1C(N)=O` showed a parasite growth, % of DMSO control in assay [9] of 65.1%. This molecule also showed a parasite growth remaining, % of DMSO control (lower = more inhibition) in assay [7] of 87.5%. The parasite growth, % of control (lower = inhibition) in assay [8] amounted to 60%. Further, the Potency entry (in [1]; in assay [2]; in assay [3]; in assay [4]; in the assay with CRL-7250) was “inactive” each time.
Regarding `O=C(/C=C/C=C/c1ccc2c(c1)OCO2)N1CCCCC1`, the activation in assay [10] was 4.73% (inactive). The Potency result in [11], in assay [1], in [2], in [3], in assay [4] and in assay [5] was “inactive” in each case. Further, the Potency entry with CRL-7250 is “inactive”. The activity change, negative = inhibition in [6] was -9.28%.
`CC(C)N(CC[C@H](c1ccccc1)c1cc(CO)ccc1O)C(C)C` registered a parasite growth, % of DMSO control in [9] of 81.5%. In addition, the parasite growth remaining, % of DMSO control (lower = more inhibition) in assay [7] was 83.7%. Also, the Potency entry (in [1]; in assay [2]; in [3]; in [4]; in the assay with CRL-7250) was “inactive” each time.
Regarding `Cc1ccccc1C(C(=O)NC1CCCCC1)N(C(=O)Cn1ccnc1C)c1cccc(F)c1` (stereo unspecified), the Potency result (in assay [1]; in [2]; in assay [3]; in assay [4]; in assay [5]; in the assay on CRL-7250) was “inactive” throughout. Also, the activity change, negative = inhibition in [6] was -3.95%.
With `O=c1[nH]c(=O)n(C2CCCO2)cc1F` (stereo unspecified), the Potency entry (in assay [1]; in assay [2]; in [3]; in [4]; in [5]; in the assay with CRL-7250) was “inactive” in each case. For the same molecule, the activity change, negative = inhibition in assay [6] was -6.03%.
In the case of `C[C@@H]1C(=O)O[C@H]2CC34[C@H]5C[C@@H](C(C)(C)C)C36[C@H](OC(=O)[C@@H]6O)O[C@@]4(C(=O)O5)[C@]21O` (stereo partly specified), in [9], the parasite growth, % of DMSO control was 77.1%. In assay [8], the parasite growth, % of control (lower = inhibition) turned out to be 91.1%. The molecule further gave a growth, % of control in [12] of 102%. In addition, the Potency entry in [1], in assay [2], in assay [3], in [4], in assay [5] and in [6] was “inactive” in each case. The Potency result in the assay with CRL-7250 was “inactive”.
